Bioassay records: PubChem, several laboratories
APOBEC3A inh: human APOBEC3A DNA deaminase inhibition; P31941; recombinant A3A, FAM/TAMRA ssDNA deamination fluorescence; inhibition, % at 20 µM; actives 0.41% (n = 330,000); AID 493011;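 active = at least 40% inhibition at 20 µM here, with at most 30% in a related deaminase screen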;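 also: plate controls were A3A with DMSO for no effect and wells lacking A3A enzyme for full effect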
VLA-4 inh: inhibition in a human VLA-4 binding assay | VLA-4 expressing cells, ligand binding flow cytometry | actives 0.2% (n = 330,000) | inhibition, % (about 7 µM as worked out from the volumes in the protocol) | P13612; in the data active = inhibition above about 50%
APOBEC3G inh: inhibitors of human APOBEC3G DNA deaminase. Q9HC16. recombinant A3G, ssDNA deamination FAM/TAMRA fluorescence. inhibition, % at 20 µM. actives 0.28% (n = 330,000);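 active = inhibition of at least 40% at 20 µM, with no more than 30% in the related APOBEC3A deaminase screen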;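 also: plate controls were DMSO wells with A3G for no effect and wells lacking A3G enzyme for full effect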
GRK2 aptamer HTS: inhibitors of human GRK2 displacing RNA aptamer | P25098 | bead flow cytometry, FAM-aptamer displacement from GRK2 | inhibition of aptamer binding, % at 10 µM | actives 0.59% (n = 330,000);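 active = inhibition of aptamer binding above 40%, roughly 3 SD of noise, on plates passing a quality check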;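 also: median bead fluorescence of bound FAM aptamer so fluorescent compounds give negative values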
Target sequence (P25098 whole entry, looked up): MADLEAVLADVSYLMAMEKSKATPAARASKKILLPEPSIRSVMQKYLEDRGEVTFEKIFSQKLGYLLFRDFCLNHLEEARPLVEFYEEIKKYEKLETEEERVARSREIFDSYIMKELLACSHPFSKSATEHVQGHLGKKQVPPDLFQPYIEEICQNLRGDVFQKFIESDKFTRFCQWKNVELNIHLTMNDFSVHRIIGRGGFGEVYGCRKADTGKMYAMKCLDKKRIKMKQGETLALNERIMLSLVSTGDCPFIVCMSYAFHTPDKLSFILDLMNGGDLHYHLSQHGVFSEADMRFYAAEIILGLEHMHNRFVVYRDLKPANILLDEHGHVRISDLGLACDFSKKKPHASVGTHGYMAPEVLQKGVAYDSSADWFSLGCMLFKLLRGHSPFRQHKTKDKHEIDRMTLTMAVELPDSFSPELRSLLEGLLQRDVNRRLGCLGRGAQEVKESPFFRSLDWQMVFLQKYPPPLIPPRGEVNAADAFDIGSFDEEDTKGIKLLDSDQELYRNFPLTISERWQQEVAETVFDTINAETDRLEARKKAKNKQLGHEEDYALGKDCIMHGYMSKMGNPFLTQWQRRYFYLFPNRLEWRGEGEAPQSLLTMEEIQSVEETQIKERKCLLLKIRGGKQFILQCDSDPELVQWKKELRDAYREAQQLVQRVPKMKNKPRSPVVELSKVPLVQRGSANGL
GRK2 CP1: human GRK2 inhibition confirmation, cherry pick 1. shares compounds with GRK2 aptamer HTS. bead-bound GRK2, FAM-aptamer displacement, flow cytometry. aptamer displacement, % at 10 µM. actives 4% (n = 2,000). AID 504451;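 active = aptamer displacement above 40%, near three times the noise of non-fluorescent compounds, on plates passing quality checks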;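 also: negative values mostly reflect intrinsic compound fluorescence rather than true enhancement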
FAM quench CP1: quenches fluorescent RNA aptamer, GRK2 hit artifact; shares compounds with GRK2 aptamer HTS; Carboxyfluorescein RNA aptamer on beads, flow cytometry quenching; stronger effect = lower value; fluorescence response (% of DMSO), % at 10 µM; 2,000 tested, under 10 active;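 active = compounds that quench the bead-bound fluorescent RNA probe, cutting fluorescence to under half of the solvent control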;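 also: counterscreen run without GRK2 so only probe quenching by compound is measured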
GRK2 confirm 2: human GRK2 inhibition confirmation, cherry pick 2; shares compounds with GRK2 aptamer HTS; bead-bound GRK2, FAM-aptamer displacement, flow cytometry; inhibition of aptamer binding, % at 10 µM; 360 tested, under 10 active;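 active = inhibition of aptamer binding above 40%, about triple the noise seen with nonglowing compounds, on plates passing quality control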;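 also: negative values mostly come from compounds that fluoresce themselves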
FAM quench CP2: aptamer fluorescence quenching in GRK2 counter-screen. AID 588494. 360 tested, under 10 active. shares compounds with GRK2 aptamer HTS. carboxyfluorescein RNA aptamer beads, flow cytometry quenching; stronger effect = lower value. fluorescence response vs DMSO, % at 10 µM;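 active = response vs DMSO under 50%, meaning signal dropped by over half, treated as fluorescence quencher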;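 also: labelled aptamer on streptavidin beads without GRK2 as a quench counter-screen; 100% = bead fluorescence of DMSO wells and lower means quenching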
* hit, by the source's call. Sampled rows, rich in hits. Any-hit rate of the full collection: about 1.4%.

COc1ccc(CCNC(=O)C2(C)CCC(=O)N2Cc2ccc(C)cc2)cc1OC (stereo not drawn) was read as APOBEC3A inh -4, VLA-4 inh -3, APOBEC3G inh -11, GRK2 aptamer HTS 2, GRK2 CP1 -1 and FAM quench CP1 85.
`Cc1cc(C)c(NC(=O)CN2C(=O)NC3(CCCCC3)C2=O)c(Cl)c1` gave APOBEC3A inh -6, VLA-4 inh 11, APOBEC3G inh -2, GRK2 aptamer HTS 83*, GRK2 CP1 3 and FAM quench CP1 96.
CC1=C(C)NC(=S)SC1 was read as APOBEC3A inh -5, VLA-4 inh 8, APOBEC3G inh 0 and GRK2 aptamer HTS 2.
`COc1ccc(S(=O)(=O)CCC(=O)Nc2cc(C)ccc2OC)cc1` gave APOBEC3A inh -1, VLA-4 inh 2, APOBEC3G inh -7, GRK2 aptamer HTS 0, GRK2 confirm 2 -29 and FAM quench CP2 104.
Cc1ccc(N2C(=O)[C@@H]3C(c4ccc(F)cc4)=NO[C@@H]3C2=O)cc1 was read as APOBEC3A inh 0, VLA-4 inh 24, APOBEC3G inh -5, GRK2 aptamer HTS 4, GRK2 confirm 2 1 and FAM quench CP2 102.
O=C(NCc1cccnc1)c1cccc(NC(=O)c2ccco2)c1 was read as APOBEC3A inh -5, VLA-4 inh 8, APOBEC3G inh -5, GRK2 aptamer HTS 0, GRK2 CP1 5 and FAM quench CP1 97.
Screening Cc1cc(/C=N/NC(N)=O)c(C)c(CO)c1 returned APOBEC3A inh 2, VLA-4 inh 7, APOBEC3G inh -5, GRK2 aptamer HTS 77*, GRK2 CP1 3 and FAM quench CP1 98.
For O=C(NC1CCCC1)C(c1ccsc1)N(Cc1ccccc1)C(=O)Cc1cccs1 (stereo not drawn) the results were APOBEC3A inh -2, VLA-4 inh 17, APOBEC3G inh -4, GRK2 aptamer HTS 15, GRK2 CP1 -4 and FAM quench CP1 106.
Screening CCC(CC)C(=O)Nc1cccc(C(=O)NCc2ccco2)c1 returned APOBEC3A inh 15, VLA-4 inh 6, APOBEC3G inh 4 and GRK2 aptamer HTS 0.
`O=C(NC1CCCCC1)c1cc(C2CC2)nn1-c1ccccc1` gave APOBEC3A inh -2, VLA-4 inh 9, APOBEC3G inh -4, GRK2 aptamer HTS 89*, GRK2 CP1 1 and FAM quench CP1 97.
For O=C(C1=C[C@H](c2ccc(Br)cc2)C[C@H](OCc2ccc(CO)cc2)O1)N1CCOCC1 the results were APOBEC3A inh -1, VLA-4 inh 18, APOBEC3G inh -10 and GRK2 aptamer HTS 0.
O=C(NN1C(=O)/C(=C/C=C/c2ccco2)SC1=S)c1ccccc1O was read as APOBEC3A inh 96, VLA-4 inh 16, APOBEC3G inh 87, GRK2 aptamer HTS 39, GRK2 CP1 3 and FAM quench CP1 98.
Screening COc1ccc(CC(=O)NCc2ccc3c(c2)cc(C)n3C)cc1OC returned APOBEC3A inh -2, VLA-4 inh 14, APOBEC3G inh -5, GRK2 aptamer HTS 0, GRK2 CP1 2 and FAM quench CP1 97.
For COc1ccc(NC(=O)CN(C2CCCCC2)S(C)(=O)=O)cc1Cl the results were APOBEC3A inh 3, VLA-4 inh -14, APOBEC3G inh 2 and GRK2 aptamer HTS 0.
For Cc1c(N2C(=O)c3ccc4c5c(ccc(c35)C2=O)CC4)c(=O)n(-c2ccccc2)n1C the results were APOBEC3A inh 8, VLA-4 inh 20, APOBEC3G inh 38, GRK2 aptamer HTS 46*, GRK2 CP1 32 and FAM quench CP1 89.
Screening O=C(NC1CC1)c1cccc2c1C(=O)c1ccc(N3CCC(Cc4ccccc4)CC3)cc1S2(=O)=O returned APOBEC3A inh -4, VLA-4 inh -340, APOBEC3G inh 0, GRK2 aptamer HTS 73*, GRK2 confirm 2 -20 and FAM quench CP2 101.
For CC(Sc1ccccc1)C(=O)Nc1cccc(N(C)S(C)(=O)=O)c1 (stereo not drawn) the results were APOBEC3A inh 1, VLA-4 inh -8, APOBEC3G inh 2 and GRK2 aptamer HTS 8.
Cc1ccccc1-c1nc(CN2CCCC(C(=O)NCc3cccnc3)C2)c(C)o1 (stereo not drawn) was read as APOBEC3A inh -3, VLA-4 inh 2, APOBEC3G inh -3, GRK2 aptamer HTS 0, GRK2 CP1 1 and FAM quench CP1 108.
Screening CC(=O)c1cccc(NC(=O)CN2C(=O)NC3(CCCCCCC3)C2=O)c1 returned APOBEC3A inh -1, VLA-4 inh 3, APOBEC3G inh -7, GRK2 aptamer HTS 100*, GRK2 CP1 -31 and FAM quench CP1 99.
Cc1ccn2c(=O)nc(SCC(=O)c3ccc(Cl)cc3)nc2c1 was read as APOBEC3A inh -3, VLA-4 inh -27, APOBEC3G inh 0 and GRK2 aptamer HTS 0.
Screening CCN(CC)CCCN(C(=O)c1cccs1)c1nc(-c2ccc(OC)cc2)cs1 returned APOBEC3A inh 1, VLA-4 inh -5, APOBEC3G inh -1 and GRK2 aptamer HTS 0.
Screening COc1ccccc1-n1cnnc1SCC(=O)N1CCN(C(=O)c2ccco2)CC1 returned APOBEC3A inh -3, VLA-4 inh -6, APOBEC3G inh -7, GRK2 aptamer HTS 45*, GRK2 CP1 1 and FAM quench CP1 99.
For O=C(CSc1ccccn1)Nc1ccccc1F the results were APOBEC3A inh -5, VLA-4 inh 1, APOBEC3G inh -7 and GRK2 aptamer HTS 0.
`COc1ccccc1S(=O)(=O)Cc1ccc(C(=O)NC(C)c2ccc3c(c2)OCCO3)o1` (stereo not drawn) gave APOBEC3A inh 2, VLA-4 inh -8, APOBEC3G inh 1, GRK2 aptamer HTS 2, GRK2 CP1 1 and FAM quench CP1 99.
For CCC(C)(C)NC(=O)C(c1ccccc1)N(C(=O)c1csnn1)C1CC1 (stereo not drawn) the results were APOBEC3A inh -3, VLA-4 inh -9, APOBEC3G inh -3, GRK2 aptamer HTS 60*, GRK2 CP1 -1 and FAM quench CP1 99.
`O=C(c1cccc(S(=O)(=O)N2CCc3ccccc3C2)c1)N1CCN(c2ccccc2)CC1` gave APOBEC3A inh -2, VLA-4 inh 3, APOBEC3G inh -2 and GRK2 aptamer HTS 0.
For CCC(C(=O)NCCCN1CCN(C)CC1)n1nc(C)c2sc3ccccc3c2c1=O (stereo not drawn) the results were APOBEC3A inh 1, VLA-4 inh -2, APOBEC3G inh 4 and GRK2 aptamer HTS 1.
For O=C(COC(=O)c1cc(Cl)ccc1O)Nc1ccccc1C(=O)NC1CC1 the results were APOBEC3A inh 0, VLA-4 inh 6, APOBEC3G inh -2 and GRK2 aptamer HTS 1.
